Inconclusive results are not listed. More than one record can exist for a structure, and the calls need not agree. Activity calls are given as the source filed them. Unless noted, the call rests on the fitted dose curve.
What was measured:
[1] = Primary qHTS for Huh7 cytotoxicity: counterscreen for inhibitors of MERS-S pseudotyped particle cell entry (AID 1479147); settings: outcome: dose series up to 57.1 µM unless noted; on activity change, negative = cytotoxicity: on the % scale 0 is the no-effect control and ±100 the full control effect
[2] = Primary qHTS for inhibitors of MERS-S pseudo-typed particle cell entry (AID 1479149); settings: outcome: dose series up to 57.1 µM unless noted; further: nearly all actives have a fitted effect of over 60% in size; on activity change, negative = inhibition: on the % scale 0 is the no-effect control and ±100 the full control effect
[3] = Primary qHTS for Vero E6 cytotoxicity: counterscreen for inhibitors of SARS-S pseudo-typed particle cell entry (AID 1479150); settings: outcome: dose series up to 57.1 µM unless noted; on activity change, negative = cytotoxicity: on the % scale 0 is the no-effect control and ±100 the full control effect
[4] = Cytotoxicity counterscreen for inhibitors of SARS-CoV-2 cell entry (AID 1645845); settings: outcome: dose series up to 57.1 µM unless noted; further: nearly all actives have a fitted effect of over 50% in size; on activity change, negative = cytotoxicity: on the % scale 0 is the no-effect control and ±100 the full control effect
Summary of the method: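 Expi293F/hACE2 cells seeded overnight; cpd pin-transferred in DMSO, 1 h preincubation, + media, 48 h 37 C 5% CO2; ATPLite 1step luminescence; normalized to cells and no cells.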

[5] = Primary qHTS to identify inhibitors of SARS-CoV-2 cell entry (AID 1645846); settings: SARS-CoV-2 pseudovirus cell entry assay, luminescence; further: nearly all actives have a fitted effect of over 45% in size; further: potency means the concentration at half of the fitted maximal effect
Summary of the method: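 HEK293-ACE2 (Expi293F, stable hACE2), 1500 cells/well, o/n 37C; cpd 23 nL pin, 1 h; MLV-PP w/ SARS-CoV-2-S (Wuhan-Hu-1, Δ19 C-term); 48 h 37C; Bright-Glo luminescence; normalized vs S-PP and bald PP.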

[6] = biological target: Glutathione peroxidase 1 (Homo sapiens) (UniProt P07203); assay: Primary qHTS Assay for Inhibitors of Recombinant Selenoprotein Glutathione Peroxidase 1 (GPX1) (AID 1845191; active means well fitted inhibition curve with a large enough effect; further: on the % scale 0 is the no-effect control and ±100 the full control effect; nearly all actives have a fitted effect of over 65% in size)
Chain of Glutathione peroxidase 1 (Homo sapiens) (P07203 whole entry, looked up): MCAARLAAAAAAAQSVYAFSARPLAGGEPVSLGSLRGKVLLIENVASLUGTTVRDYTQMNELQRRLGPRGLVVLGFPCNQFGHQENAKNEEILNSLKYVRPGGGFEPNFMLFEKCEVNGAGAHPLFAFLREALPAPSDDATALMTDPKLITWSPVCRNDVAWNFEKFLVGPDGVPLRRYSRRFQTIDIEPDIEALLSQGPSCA
Summary of the method: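 Recombinant GPX1 (10 nM final) was preincubated with compound for 30 min at room temperature, then reacted with 1 mM GSH, 0.5 mM CHP, 0.5 mM NADPH and 100 nM glutathione reductase; NADPH fluorescence (340/450 nm) was read at 0 and 15 min.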

[7] = biological target: Phospholipid hydroperoxide glutathione peroxidase GPX4 (Homo sapiens) (UniProt P36969); assay: Primary qHTS Assay for Inhibitors of Recombinant Selenoprotein Glutathione Peroxidase 4 (GPX4) (AID 1845192; active means well fitted inhibition curve with a large enough effect; further: on the % scale 0 is the no-effect control and ±100 the full control effect; nearly all actives have a fitted effect of over 65% in size)
Chain of Phospholipid hydroperoxide glutathione peroxidase GPX4 (Homo sapiens) (P36969 whole entry, looked up): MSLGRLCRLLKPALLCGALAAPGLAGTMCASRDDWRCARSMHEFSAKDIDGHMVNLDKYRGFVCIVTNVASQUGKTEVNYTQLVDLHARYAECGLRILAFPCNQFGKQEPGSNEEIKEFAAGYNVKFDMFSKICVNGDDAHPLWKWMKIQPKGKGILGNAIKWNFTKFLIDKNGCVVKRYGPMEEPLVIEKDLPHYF
Summary of the method: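 GR-coupled readout: 100 nM GR, 1 mM GSH, 0.5 mM NADPH; NADPH fluorescence (ex 340/em 450 nm) read at t=0 and after 15 min RT. GPX4 200 nM, preincubated 30 min with compound; substrate 0.5 mM CHP.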

[8] = VSVG counterscreen qHTS to identify inhibitors of SARS-CoV-2 cell entry (AID 1645847); further: potency means the concentration at half of the fitted maximal effect; nearly all actives have a fitted effect of over 65% in size
Summary of the method: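 Expi293F/hACE2 cells, overnight plating; cpd 1 h, 37C/5% CO2; + VSV-G PP (MLV pseudotyping), 48 h; supernatant removed, Bright-Glo luciferase read. Norm: VSV-G PP and bald PP wells.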

[9] = Confirmatory qHTS for VERO E6 Cytotoxicity Assay: Counterscreen for SARS-CoV-2 CPE Assay (AID 1508605); further: on the % scale 0 is the no-effect control and ±100 the full control effect; nearly all actives have a fitted effect of over 60% in size
[10] = Confirmatory qHTS for activators (rescue) of SARS-CoV-2 Cytopathic Effect (CPE) (AID 1508606); further: potency means the concentration at half of the fitted maximal effect; nearly all actives have a fitted effect of over 70% in size
[11] = Confirmatory qHTS to identify inhibitors of SARS-CoV-2 cell entry (AID 1645844); further: potency means the concentration at half of the fitted maximal effect; nearly all actives have a fitted effect of over 45% in size
Summary of the method: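 HEK293-ACE2 cells (Expi293F stably expressing human ACE2) were pretreated with compounds for 1 hr at 37C, then infected with MLV-based particles carrying Wuhan-Hu-1 spike (C-terminal 19-aa truncation). Luciferase luminescence read after 48 hr; normalized to spike PP (100%) and bald PP (0%).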

[12] = activity change, negative = inhibition: at 57.1 µM (top of the series) unless noted, outcome: at 57.1 µM (top of the series) unless noted

CCOC(=O)[C@@H](N)CS
inactive: Potency [1] | Potency [2] | Potency [3] | Potency [4]
-29%: activity change, negative = inhibition [5, 12]

C[N@+]12CCCC[C@@H]1CCC(=C(c1cccs1)c1cccs1)C2
-20.7%: activity change, negative = inhibition [5, 12]
inactive: Potency [1] | Potency [2] | Potency [3] | Potency [4]

CCCCC(F)(F)C1(O)CCC2C(CC(=O)C2CCCCCCC(=O)O)O1 (stereo unspecified)
inactive: Potency [1] | Potency [2] | Potency [3] | Potency [4] | Potency [5, 12]

CC(C)N[C@@H]1CCn2c(=O)[nH]c3cccc(c32)[C@H]1O
inactive: Potency [1] | Potency [2] | Potency [3] | Potency [4] | Potency [5, 12] | Potency [6] | Potency [7]

C[C@H]1CNCCCN1S(=O)(=O)c1cccc2cncc(F)c12
-12.6%: activity change, negative = inhibition ([5]; at 57.1 µM (top of the series))
-27.6%: activity change, negative = inhibition ([5]; at 27.1 µM (top of the series))
inactive: Potency [1] | Potency [2] | Potency [3] | Potency [4]

CCCCC(CC)COc1ccc(-c2nc(-c3ccc(OC)cc3)nc(-c3ccc(OCC(CC)CCCC)cc3O)n2)c(O)c1 (stereo unspecified)
inactive: activity change, negative = cytotoxicity [1] -14.4% [at 5.34 µM] | activity change, negative = inhibition [2] -1.24% [at 5.34 µM] | activity change, negative = cytotoxicity [3] -1.62% [at 5.34 µM] | activity change, negative = cytotoxicity [4] -8.22% [at 5.25 µM] | outcome [5, 12] inactive [at 5.25 µM]

Cc1ccc(Sc2ccccc2N2CCNCC2)c(C)c1
active: Potency [5, 12] 22.4 µM
-7.77%: activity change, negative = inhibition [5, 12]
inactive: Potency [1] | Potency [2] | Potency [3] | Potency [4]

Cc1ccccc1-c1cc(N2CCN(C)CC2)ncc1N(C)C(=O)C(C)(C)c1cc(C(F)(F)F)cc(C(F)(F)F)c1
3.24%: activity change, negative = inhibition [5, 12]
inactive: Potency [1] | Potency [2] | Potency [3] | Potency [4]

CCC(=O)O[C@H]1CC[C@H]2[C@@H]3CC[C@H]4CC(=O)[C@H](C)C[C@]4(C)[C@H]3CC[C@]12C
inactive: Potency [1] | Potency [2] | Potency [3] | Potency [4] | Potency [6] | Potency [7]
-28.3%: activity change, negative = inhibition [5, 12]

C[C@@H]1C[C@H]2[C@@H]3C[C@H](F)C4=CC(=O)C=C[C@]4(C)[C@@]3(Cl)[C@@H](O)C[C@]2(C)[C@H]1C(=O)COC(=O)C(C)(C)C
1.93%: activity change, negative = inhibition [5, 12]
inactive: Potency [1] | Potency [2] | Potency [3] | Potency [4]

CCC(=O)O[C@@H]1CC(=O)O[C@H](C)C/C=C/C=C/[C@@H](O)[C@H](C)C[C@H](CC=O)[C@H](OC2O[C@H](C)[C@@H](O[C@H]3C[C@@](C)(O)[C@@H](OC(=O)CC)[C@H](C)O3)[C@H](N(C)C)[C@H]2O)[C@H]1OC (stereo partly specified)
inactive: Potency [1] | Potency [2] | Potency [3] | Potency [4]
-26.3%: activity change, negative = inhibition [5, 12]

C/C(=C\c1csc(C)n1)[C@@H]1C[C@@H]2O[C@]2(C)CCC[C@H](C)[C@H](O)[C@@H](C)C(=O)C(C)(C)[C@@H](O)CC(=O)N1
active: Potency [5, 12] 2.82 µM | Potency [8] 0.152 µM
inactive: Potency [1] | Potency [2] | Potency [3] | Potency [4]

CCCCCCCCCCC(=O)O[C@H]1CC[C@H]2[C@@H]3CCC4=CC(=O)CC[C@]4(C)[C@H]3CC[C@]12C
inactive: Potency [1] | Potency [2] | Potency [3] | Potency [4] | Potency [5, 12] | Potency [6] | Potency [7]

CC(C)c1nc(N(C)S(C)(=O)=O)nc(-c2ccc(F)cc2)c1/C=C/[C@@H](O)C[C@@H](O)CC(=O)O
inactive: Potency [1] | Potency [2] | Potency [3] | Potency [4] | Potency [5, 12]

CNc1ncc(-c2ccc3c(=O)c(C(=O)O)cn(C4CC4)c3c2C)cc1C
-15.2% [at 19 µM]: activity change, negative = inhibition [5, 12]
inactive: Potency [1] | Potency [2] | Potency [3] | Potency [4]

CN(C)C1C(=O)C(C(N)=O)=C(O)C2(O)C(=O)C3=C(O)c4c(O)ccc(Cl)c4C(C)(O)C3CC12 (stereo unspecified)
inactive: Potency [1] | Potency [2] | Potency [3] | Potency [4] | Potency [6]

CCOC(=O)c1c[nH]c2cc(OCC(C)C)c(OCC(C)C)cc2c1=O
inactive: Potency [1] | Potency [2] | Potency [4]
-18.7%: activity change, negative = inhibition [5, 12]

CC(CC(c1ccccc1)c1ccccc1)NC(C)(C)C (stereo unspecified)
inactive: Potency [1] | Potency [3]

CN1CCC2=C(C1)C(c1ccccc1)c1ccccc12 (stereo unspecified)
inactive: Potency [1] | Potency [2] | Potency [3] | Potency [4] | Potency [7]

CN1C(=O)C[C@@H](C(=O)N[C@@H](Cc2cnc[nH]2)C(=O)N2CCC[C@H]2C(N)=O)NC1=O
-23.8%: activity change, negative = inhibition [5, 12]
inactive: Potency [1] | Potency [2] | Potency [3]

CN1CC[C@H](CN2c3ccccc3Sc3ccccc32)C1
active: Potency [10] 11.2 µM | Potency [11] 3.41 µM | Potency [5, 12] 12.6 µM
inactive: Potency [1] | Potency [3] | Potency [9] | Potency [4]
